In PubChem BioAssay (Tox21):
Results filed as inconclusive are left out. Activity calls are given as the source filed them. Unless noted, the call rests on the fitted dose curve; in most records, active means well fitted curve in the direction sought with a large enough effect in the repeat runs; inconclusive means weak or mixed curves; inactive means no such curve, though single readings can be large; an effect the other way counts as inactive or inconclusive.

What was measured:
[1] = qHTS assay to identify small molecule agonists of the hypoxia (HIF-1) signaling pathway (AID 1224846; active means well fitted activation curve with a large enough effect in the signal ratio in the repeat runs, not every such curve was filed as active; the % refers to the signal ratio)
Method in brief: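 Compounds added to ME-180 cells carrying hypoxia-response-element beta-lactamase reporter (0.5% dialyzed FBS, 5 h preplating), 17 h at 37C; agonist activity detected by CCF4-AM B/G FRET read-out.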

[2] = qHTS assay to identify small molecule agonists of H2AX - cell viability counter screen (AID 1224847; calls by dose curve; further: nearly all actives have a fitted effect of over 30% in size; further: potency means the concentration at half of the fitted maximal effect; on activity change, negative = cytotoxicity: top concentration of the series differs between compounds)
Method in brief: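 Read-out: CellTiter-Glo luminescence, 30 min RT. Cells: wild-type CHO-K1, 1000/well, 10% FBS, plated overnight at 37C. Treatment: 15 concentrations, 3 hr, 37C, 0.76% DMSO.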

[3] = qHTS RealTime-Glo MT Cell Viability Assay in HepG2 cells - 24 hour (AID 1224867); further: nearly all actives have a fitted effect of over 50% in size
Method in brief: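 Cell number in HepG2 cultures estimated from NanoLuc luminescence generated by metabolic reduction of a prosubstrate by living cells. The homogeneous, nonlytic format allowed repeated reads at 0, 8, 16, 24, 32 and 40 h of compound exposure.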

[4] = A CellTox Green Cytotoxicity Assay to monitor cytotoxicity in HEK293 cells - 0 hour (AID 1224869); further: nearly all actives have a fitted effect of over 50% in size
Method in brief: (§1)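 Fluorescence from a DNA-binding dye excluded by viable cells was measured repeatedly in the same HEK293 wells (600 cells/well) during continuous compound exposure at 37 C. Each assay gives one read point: 0, 8, 16, 24, 32 or 40 h.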

[5] = qHTS RealTime-Glo MT Cell Viability Assay in HepG2 cells - 40 hour (AID 1224870); further: nearly all actives have a fitted effect of over 50% in size
Method in brief: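 HepG2 cells (600/well) mixed with RealTime-Glo MT reagent, settled 5 h at 37 C/5% CO2 before compound addition. Nonlytic NanoLuc luminescence from viable-cell prosubstrate reduction read repeatedly during 40 h treatment at 37 C.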

[6] = A CellTox Green Cytotoxicity Assay to monitor cytotoxicity in HEK293 cells - 40 hour (AID 1224871); further: nearly all actives have a fitted effect of over 45% in size
Method in brief: as §1

[7] = qHTS assay to identify small molecule antagonists of the estrogen related receptor (ERR) signaling pathway from Tox21 library (AID 1224848); further: nearly all actives have a fitted effect of over 50% in size; further: potency means the concentration at half of the fitted maximal effect
Method in brief: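 Compounds dissolved in DMSO are pin-transferred onto ERR reporter cells (2,000 per well) that have settled for 6 h at 37 C. Plates then incubate 18 h at 37 C before ONE-Glo luciferase reagent and a luminescence read 30 min later.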

[8] = qHTS RealTime-Glo MT Cell Viability Assay in HEK293 cells - 32 hour (AID 1224868); further: nearly all actives have a fitted effect of over 50% in size; further: potency means the concentration at half of the fitted maximal effect; on activity change, negative = cytotoxic: top concentration of the series differs between compounds
Method in brief: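 Homogeneous bioluminescent viability format in HEK293 cells (600 cells/well). Following 5 h at 37 C/5% CO2, 23 nL compound was pintooled; the signal was measured repeatedly during 40 h incubation.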

[9] = qHTS assay to identify small molecule agonists of the estrogen related receptor (ERR) signaling pathway from Tox21 library (AID 1224849; calls by dose curve; further: nearly all actives have a fitted effect of over 15% in size); settings: ERR reporter cell line, ONE-Glo luciferase, 18 h; at 92.4 µM (top of the series) unless noted
Method in brief: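 Luminescent agonist read-out (One-Glo, 30-minute room-temperature incubation) following 18-hour compound treatment at 37 C of the ERR cell line, which had been plated 6 hours before dosing.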
On the % scale 0 is the no-effect control and ±100 the full control effect.

C=C(C)C(=O)OCCOCC
inactive: Potency [1] | Potency [2] | Potency [3] | Potency [4] | Potency [5] | Potency [6]

COc1cc(Cl)ccc1Oc1ccc(Cl)cc1Cl
inactive: Potency [7] | Potency [3] | Potency [8] | Potency [4] | Potency [5] | Potency [6]
active: Potency [2] 97.9 µM

O=C(c1ccc(F)cc1)C1CCN(CCn2c(=S)[nH]c3ccccc3c2=O)CC1
inactive: Potency [1] | activity change, positive = activation [9] -56.8% [at 42.5 µM] | Potency [4] | Potency [5] | Potency [6]
active: Potency [2] 49.2 µM | Potency [7] 26.6 µM | Potency [8] 5.35 µM

O=C(CS)Nc1ccccc1
inactive: Potency [1] | Potency [2] | Potency [8] | Potency [4] | Potency [5] | Potency [6]

Brc1c2ccccc2c(Br)c2ccccc12
inactive: activity change, negative = cytotoxicity [2] 5.06% [at 14 µM] | activity, negative = inhibition [7] 4.96% [at 8.39 µM] | activity change, positive = activation [9] 2.61% [at 8.39 µM] | activity change, negative = cytotoxicity [3] 2.73% [at 6.97 µM] | activity change, negative = cytotoxic [8] 4.29% [at 6.97 µM] | cytotoxicity [4] 0.676% [at 6.97 µM] | activity change, negative = cytotoxic [5] 1.43% [at 6.97 µM] | cytotoxicity increase [6] -0.912% [at 6.97 µM]

C[N+]1(C)CCC(OC(=O)C(O)(c2ccccc2)C2CCCC2)C1 (configuration not stated)
inactive: Potency [2] | Potency [5]
